Measured values as given in PubChem BioAssay AID504333 (National Center for Advancing Translational Sciences (NCATS), 2011).
Hit rate of the full screen: of about 360,000 compounds, about 16,000 (4.4%) were called active. About 9% were inconclusive and are not listed. This excerpt belongs to a sample that is enriched for actives. Values without a mark were called inactive. Calls follow the shape of the dose curve; as a rule, active = well fitted inhibition curve with a large enough effect; inconclusive = small, poorly fitted or top-dose-only effect; inactive = no such curve, though single readings can be large or run the other way.

Target: Bromodomain adjacent to zinc finger domain protein 2B (Homo sapiens) (UniProt Q9UIF8)
Sequence (Q9UIF8 whole entry, looked up, the tested form may be a part): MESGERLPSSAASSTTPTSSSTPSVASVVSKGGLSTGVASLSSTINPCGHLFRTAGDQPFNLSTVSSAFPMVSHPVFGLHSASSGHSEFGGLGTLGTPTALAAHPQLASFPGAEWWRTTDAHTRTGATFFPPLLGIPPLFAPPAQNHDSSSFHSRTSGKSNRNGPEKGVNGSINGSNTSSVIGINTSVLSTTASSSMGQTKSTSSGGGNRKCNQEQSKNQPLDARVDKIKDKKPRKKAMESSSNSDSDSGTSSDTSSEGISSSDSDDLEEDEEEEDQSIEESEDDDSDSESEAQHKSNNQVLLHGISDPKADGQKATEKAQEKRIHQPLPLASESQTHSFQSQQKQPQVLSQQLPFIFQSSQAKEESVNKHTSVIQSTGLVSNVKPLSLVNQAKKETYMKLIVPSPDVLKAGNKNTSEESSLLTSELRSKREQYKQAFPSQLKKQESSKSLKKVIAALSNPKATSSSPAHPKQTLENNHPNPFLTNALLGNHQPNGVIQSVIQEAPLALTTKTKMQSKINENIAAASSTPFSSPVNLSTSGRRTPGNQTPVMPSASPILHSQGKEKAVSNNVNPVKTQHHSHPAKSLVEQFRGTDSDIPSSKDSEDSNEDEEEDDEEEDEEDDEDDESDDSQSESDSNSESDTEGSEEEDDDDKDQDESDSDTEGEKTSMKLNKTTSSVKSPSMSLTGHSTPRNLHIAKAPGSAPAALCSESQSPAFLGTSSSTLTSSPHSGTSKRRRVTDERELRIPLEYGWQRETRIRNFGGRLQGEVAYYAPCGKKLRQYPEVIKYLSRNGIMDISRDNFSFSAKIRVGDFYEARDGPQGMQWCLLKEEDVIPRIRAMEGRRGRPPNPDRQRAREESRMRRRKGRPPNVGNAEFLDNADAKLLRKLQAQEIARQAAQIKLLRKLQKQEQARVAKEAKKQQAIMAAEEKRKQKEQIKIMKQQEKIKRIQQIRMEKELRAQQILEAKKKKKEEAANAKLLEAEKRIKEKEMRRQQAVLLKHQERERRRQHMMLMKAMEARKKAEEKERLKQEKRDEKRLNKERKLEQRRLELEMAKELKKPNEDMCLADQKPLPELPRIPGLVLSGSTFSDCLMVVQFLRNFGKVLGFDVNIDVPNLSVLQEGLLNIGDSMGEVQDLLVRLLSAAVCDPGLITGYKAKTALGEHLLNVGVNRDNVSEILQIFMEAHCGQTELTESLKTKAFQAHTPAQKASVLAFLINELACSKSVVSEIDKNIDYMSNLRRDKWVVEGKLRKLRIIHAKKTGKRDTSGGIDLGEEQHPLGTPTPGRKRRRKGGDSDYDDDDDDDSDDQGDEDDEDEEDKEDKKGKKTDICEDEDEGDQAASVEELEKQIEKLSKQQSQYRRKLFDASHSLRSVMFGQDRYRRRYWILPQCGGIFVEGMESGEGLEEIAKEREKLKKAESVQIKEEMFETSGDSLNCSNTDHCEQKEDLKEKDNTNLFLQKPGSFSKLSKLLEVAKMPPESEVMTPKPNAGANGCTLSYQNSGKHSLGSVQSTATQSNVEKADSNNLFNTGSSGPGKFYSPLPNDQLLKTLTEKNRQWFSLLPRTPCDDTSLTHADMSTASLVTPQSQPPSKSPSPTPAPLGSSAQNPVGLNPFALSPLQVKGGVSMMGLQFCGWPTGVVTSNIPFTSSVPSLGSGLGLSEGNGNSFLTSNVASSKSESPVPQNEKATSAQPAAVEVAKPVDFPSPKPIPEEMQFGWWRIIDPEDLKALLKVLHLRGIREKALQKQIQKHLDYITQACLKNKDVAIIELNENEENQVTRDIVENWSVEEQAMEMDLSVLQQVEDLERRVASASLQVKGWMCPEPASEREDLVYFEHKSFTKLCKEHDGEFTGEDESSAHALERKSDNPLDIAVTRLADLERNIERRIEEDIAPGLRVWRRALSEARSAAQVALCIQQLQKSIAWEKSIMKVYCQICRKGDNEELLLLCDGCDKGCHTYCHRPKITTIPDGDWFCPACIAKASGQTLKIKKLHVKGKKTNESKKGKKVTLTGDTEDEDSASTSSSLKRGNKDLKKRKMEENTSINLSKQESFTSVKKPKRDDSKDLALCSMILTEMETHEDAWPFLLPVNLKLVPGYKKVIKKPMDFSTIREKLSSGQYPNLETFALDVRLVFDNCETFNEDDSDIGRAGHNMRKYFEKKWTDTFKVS
Test: qHTS Assay for Inhibitors of BAZ2B; also: nearly all actives have a fitted effect of over 60% in size
Conditions: AlphaScreen BAZ2B-H3K14Ac peptide displacement; series mostly up to 114 µM; activity change, negative = inhibition: at the top concentration
Description: BAZ2B (bromodomain adjacent to zinc finger domain, 2B) belongs to a family of ubiquitously expressed bromodomain containing proteins, which biological function has not yet been elucidated. […] The interaction of BAZ2B with ISWI mediated by the BAZ1 motif has recently been described. […] The protocol is based on the AlphaScreen (PerkinElmer) displacement assay developed by NCGC [5], but uses the peptide ligand Biot-H3K14Ac, a high affinity binding partner for BAZ2B, in an AlphaScreen format. Although AlphaScreen has significant advantages with its utility in a variety of epigenetic target assays, the primary screening data provided in this deposition should be used with caution due to the prevalence of screening artifacts. The top compound concentration tested was 110uM in this assay, which increases number of actives and potential artifacts. An AlphaScreen counterscreen is highly recommended to be run against any putative actives to eliminate non-specific artifacts. Alternatively, one can use other AlphaScreen assays in PubChem to filter out promiscuous hits. Eberharter, A. et al. ACF1 improves the effectiveness of nucleosome mobilization by ISWI through PHD-histone contacts. The EMBO journal 23, 4029-4039. 2004. PMID: 15457208 [2] Jones, M.H. et al. A novel family of bromodomain genes. Genomics 63, 40-45. 2000. PMID: 10662543 [3] Yasgar, et al. Compound Management for Quantitative High-Throughput Screening. JALA. 2008 Apr;13(2):79-89. PMID: 18496600 [4] Inglese, et al. Quantitative high-throughput screening: a titration-based approach that efficiently identifies biological activities in large chemical libraries. Proc Natl Acad Sci. 1;103(31):11473-8. 2006. PMID: 16864780 [5] Quinn et al. A chemiluminescence-based method for identification of histone lysine methyltransferase inhibitors. Mol Biosyst 6(5): 782-8. 2010. PMID: 20567762 [6] Baell,Holloway. New substructure filters for removal of pan assay interference compounds (PAINS) from screening libraries and for their exclusion in bioassays. J Med Chem. 53(7):2719-40. 2010. PMID: 20131845 NIH Molecular Libraries Probe Production Network [MLPCN] NIH Chemical Genomics Center [NCGC] Structural Genomics Consortium (SGC) NIH Grant: 5U54 MH084681-02
To each well of a 1,536w plate, 2ul of BAZ2B protein (final 50nM) and 1ul biotinylated histone peptide acetylated at Lys14 [b-H3(5-23)K14Ac] (final 50nM) were added in 1x PBS buffer, pH 7.4, containing 0.01% Tween-20, using a nanoliter dispenser. Formation of a protein-peptide complex proceeded at room temperature for 30 min. A Kalypsys pin-tool was employed to transfer 23 nL of library compound solution in DMSO to each well. Following a 30 min incubation of the protein-peptide complex with compounds at room temperature, a mixture of 40 ug/mL each streptavidin-coated donor and nickel chelate acceptor AlphaScreen beads (final 10 ug/mL) were added in a 1ul dispense for a final volume of 4ul. A brief centrifugation followed (1000rpm, 1 min) and were then incubated protected from the light for 20 min at room temperature. Plates were read on an EnVision multilabel plate reader using the 1,536 plate HTS AlphaScreen aperture (excitation time 80 ms, measurement time 240 ms).
% is scaled to controls: 0 for no effect and ±100 for the full control effect; potency is read from the fitted curve at half-maximal effect.

SMILES	activity change, negative = inhibition	Potency
CCOC(=O)C1CCN(c2ccc(C(=O)O)cc2[N+](=O)[O-])CC1	4.06%	–
Cc1cc(C)cc(OC(C)C(=O)Nc2nc3c(s2)CCCC3)c1 (centres undefined)	-7.96%	–
COc1ccc(N2C(=O)C(Cc3ccccc3)NC2=S)cc1 (centres undefined)	-3.55%	–
C=CCSc1nnc(N2C(=O)C(O)=C(C(=O)c3ccco3)C2c2ccc(F)cc2)s1 (centres undefined)	–	50.1 µM (active)
COC(=O)c1cc(S(=O)(=O)N2CCN(c3cc(Cl)ccc3C)CC2)c[nH]1	-34.9%	–
Cc1cccc(NC(=S)NCCc2ccc(Cl)cc2)c1C	-6.6%	–
Cc1ccccc1Nc1nnc(SCC(=O)c2cc3ccccc3o2)s1	-11.7%	–
Cc1c(CCC(=O)N[C@@H](CC(C)C)C(=O)O)c(=O)oc2c(C)c3oc4c(c3cc12)CCCC4	2.36%	–
O=C(NCc1ccccc1)C1CCN(S(=O)(=O)c2ccc3[nH]c(=O)ccc3c2)CC1	7.93%	–
COc1ccc(NC(=O)Cn2c(=O)n(CCC(C)C)c(=O)c3cccnc32)cc1Cl	-0.608%	–
CC(CC(=O)N1CCN(c2ccccc2)CC1)c1ccccc1 (centres undefined)	2.9%	–
Cc1nnc(NC(=O)CSc2nccn2-c2cccc(C)c2C)s1	-29.9%	–
O=C(NCCCNCc1ccccc1)c1ccc(/C=N/O)nc1	–	50.1 µM (active)
CN(CC(=O)Nc1ccccc1F)S(=O)(=O)c1ccc2c(c1)c(=O)n(C)c(=O)n2C	4.31% [at 57.1 µM]	–
COc1cc(Cl)c(S(=O)(=O)N2CCN(Cc3ccc4c(c3)OCO4)CC2)cc1Cl	-7.04%	–
Nc1nc(NCCCN2CCOCC2)nc(Nc2ccccc2)c1[N+](=O)[O-]	-5.03%	–
CN(C)CCCn1c(-c2ccc(Cl)cc2)csc1=Nc1ccccc1	–	12.6 µM (active)
CC(C)c1ccc(NC(=O)C2CCN(c3nc(-c4ccc(C(C)C)cc4)no3)CC2)cc1	17.5%	–
O=C(Nc1ccc2nc(SCCOc3ccccc3Cl)sc2c1)c1ccco1	-28.6%	–
COc1cccc(N2CCN(S(=O)(=O)c3cc(Br)cc4c3N(C(=O)C3CC3)CC4)CC2)c1	-3.33%	–
Cc1nn2c(=O)cc(COC(=O)CNC(=O)c3ccc(F)cc3)nc2s1	-23.7%	–
O=C(Cc1ccc([N+](=O)[O-])cc1)N/N=C/c1ccco1	1.38%	–

SMILES	activity change, negative = inhibition	Potency
CSCCC(NC(=O)c1ccco1)C(=O)OCC(=O)Nc1ncc(Cl)c(C)c1Cl (centres undefined)	-37.8%	–
O=C(Cc1ccc(F)cc1)N/N=C/c1ccc2c(c1)OCO2	3.35%	–
CC1CCCCC1NC(=O)CSc1nnc(-c2ccncc2)n1CCCN(C)C (centres undefined)	–	44.7 µM (active)
Cc1cccc(NC(=O)c2cc3c(C)nn(-c4ccccc4)c3s2)c1	5.11%	–
COc1ccc(CCNCc2c(-c3ccccc3)n(C)c3ccccc23)cc1	–	50.1 µM (active)
Cc1ccc2nc(-c3ccc(Br)cc3)cn2c1	-16%	–
CCCN(CCC)CCCNC(=O)Cn1ncc2c3ccccc3n(Cc3ccccc3)c2c1=O	-11.5%	–
S=C(NCCc1ccccc1)NCc1ccccc1Cl	3.82%	–
COc1ccc(-n2c(=O)c3c(c4cc(OC)ccc4n3C)n(Cc3cccc(C)c3)c2=O)cc1	-4.31%	–
Cc1nn(-c2ccccn2)c2c1C(c1ccncc1)C1=C(CC(C)(C)CC1=O)N2 (centres undefined)	-34.3%	–
Fc1ccccc1Oc1ncnc2c1oc1ccccc12	6.13%	–
COc1ccc(CC(=O)N/N=C/c2cc([N+](=O)[O-])cc(Br)c2O)cc1	-17.4%	–
COCCCNC(=O)Cn1cc(/C=C(\C#N)C(=O)N2CCN(c3ccccc3)CC2)c2ccccc21	-9.82%	–
COc1cc(/C=C2/C(=O)NN(c3ccc(F)cc3)C2=O)cc([N+](=O)[O-])c1O	–	39.8 µM (active)
CCC1CCCCN1C(=O)Cn1c(=O)n(CCCCCC(=O)NCc2ccccc2)c(=O)c2sccc21 (centres undefined)	4.84%	–
CCOC(=O)c1ccc(NC(=O)c2csc3c2CCCCC3)cc1	-0.642%	–
COC(=O)C(=Nc1ccccc1)/C(C(=O)C(=O)N(C)c1ccccc1)=C(\O)c1ccc(Cl)cc1	–	50.1 µM (active)
S=C(c1ccc(-c2ccccc2)o1)N1CCCCC1	–	35.5 µM (active)
CSc1ccc(/C=N/N2CCN(Cc3ccccc3Cl)CC2)cc1	–	25.1 µM (active)
CC(=O)NC(Cc1c[nH]c2ccccc12)C(=O)O (centres undefined)	-15.6%	–
Cn1c(=O)c(=O)n(C)c2cc(NC(=O)c3ccccc3Br)ccc21	0.887%	–
COc1ccc(CCC(=O)NCc2ccc3c(c2)CCN3C(=O)c2ccc(F)cc2)cc1	-1.32%	–

SMILES	activity change, negative = inhibition	Potency
COc1ccccc1/C=C/C=N/NC(=O)CN1CCN(Cc2ccccc2)CC1	-13.5%	–
Cc1oc(C)c2c(=O)cc(-c3ccc4c(c3)OCO4)cc(OC(=O)c3ccc(Cl)cc3)c12	-15.3%	–
COc1ccc(CCNC(=O)Cn2c(=O)cc(C(F)(F)F)c3c(C)nn(C)c32)c(OC)c1	2.29%	–
O=C(O)C1CCN(c2ccc([N+](=O)[O-])cc2[N+](=O)[O-])CC1	–	56.2 µM (active)
O=C(NC1CCCCC1)c1ccc2c(c1)N(Cc1ccc(Cl)cc1)C(=O)c1ccccc1S2=O (centres undefined)	-6.93%	–
Cc1cccc(C(=O)Nc2ccccc2N2CCN(c3ccc(F)cc3)CC2)c1	-8.8%	–
CCc1ccc(OCC(=O)N(Cc2ccccc2)C2CCS(=O)(=O)C2)cc1 (centres undefined)	4.48%	–
CC(C)CCN(C(=O)Nc1ccc(Cl)c(Cl)c1)C(C)c1cccs1 (centres undefined)	72%	–
Cn1c(=O)c2c(nc(SCC(=O)Nc3ccc(F)cc3)n2Cc2ccc(Cl)cc2)n(C)c1=O	2.76%	–
Cc1ccccc1NC(=O)NCc1ccco1	21.7%	–
CCOC(=O)c1ccc(NC(=O)C2CCN(S(=O)(=O)c3ccc4c(c3)CCCC(=O)N4)CC2)cc1	4.44% [at 57.1 µM]	–
O=[N+]([O-])c1ccccc1Nc1ccc(O)cc1	–	39.8 µM (active)
CCc1ccc(NC(=O)N2CCN(C(=O)c3nsc4ccccc34)CC2)cc1	5.83%	–
COc1ccc2cc(CNc3ccc(OC)c(OC)c3)c(=O)n(CC(=O)Nc3ccccc3F)c2c1	0.402%	–
CC1=CC(C)(C)N(C(=O)CSc2nnc(-c3ccccc3)o2)c2ccc(C)cc21	-12.4%	–
CCCCOc1ccc(Cn2c(=O)oc3ccc(C)cc32)cc1OC	71.6%	–
Cc1ccc2oc3c(c(=O)c2c1)C(c1ccc(O)cc1)N(Cc1ccc2c(c1)OCO2)C3=O (centres undefined)	-0.588%	–
Cn1c2ccccc2c(=O)c2c(=O)n(Cc3ccco3)c(COc3ccccc3)nc21	–	56.2 µM (active)
O=c1c2ccccc2ncn1/N=C/c1ccccc1	0.598%	–
COc1ccc(SCc2cc(=O)c3ccc(C)c(C)c3[nH]2)cc1	8.96%	–
